Source: PubChem BioAssay (National Center for Advancing Translational Sciences (NCATS))
TDP1 cell CPT: qHTS for Inhibitors of human tyrosyl-DNA phosphodiesterase 1 (TDP1): qHTS in cells in presence of CPT; actives 12% (n = 420,000); Potency, µM (series often up to 46.2 µM), for the others: at the top dose activity change, negative = growth inhibition, hits mostly inhibitors; chicken DT40 Tdp1-/-;hTDP1 cells + 20 nM CPT, ATP luminescence, 48 h; AID 686979, 2013; also: potency is read from the fitted curve at half-maximal effect; nearly all actives have a fitted effect of over 55% in size
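Chicken DT40 Tdp1-/- cells complemented with human TDP1, 400 cells/well, exposed to compounds plus 20 nM camptothecin for at least 48 h at 37 C; viability read as ATP content by CellTiter-Glo luminescence.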
HT1080 IDH1KD tx: qHTS for induction of synthetic lethality in tumor cells producing 2HG: qHTS for the HT-1080-IDH1KD cell line. HT-1080 IDH1 knockdown viability, ATP luminescence, 48 h. Potency, µM (top dose mostly 46.1 µM), inactives show at the highest dose activity, negative = toxicity, actives largely listed as cytotoxic. actives 2% (n = 360,000);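 also: potency is read from the fitted curve at half-maximal effect; 0% = DMSO wells and -100% = cell-free medium wells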
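IDH1KD HT-1080 cells, 750/well, RPMI + 5% FBS; compound pinned after 2 h settling; 48 h, 37 °C; CellTiter-Glo luminescence; % activity normalised to DMSO and no-cell wells; curves fitted, classed by r2 and efficacy.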
HT1080-NT tox: qHTS for induction of synthetic lethality in tumor cells producing 2HG: qHTS for the HT-1080-NT fibrosarcoma cell line; HT-1080-NT fibrosarcoma viability, CellTiter-Glo ATP luminescence, 48 h; Potency, µM (series often up to 46.1 µM), for the others: top-dose activity, negative = less viability, usual class: cytotoxic; actives 1.6% (n = 360,000);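 also: NT is the 2HG producing partner of a matched IDH1 knockdown line; potency is read from the fitted curve at half-maximal effect; 0% = DMSO-treated cells and -100% = media-only wells without cells; nearly all actives have a fitted effect of over 55% in size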
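HT-1080-NT; 750 cells/well; 5% FBS RPMI; 48 h compound, 37 degrees C; CellTiter-Glo luminescence; curve fitting and curve-class assignment.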
IL1B secr inh: qHTS for Inhibitors of Inflammasome Signaling: IL-1-beta AlphaLISA Primary Screen; AID 743279, 2014; actives 4.7% (n = 360,000); activity change, % at 57.5 µM; THP-1 LPS/ATP IL-1B secretion, AlphaLISA, 16 h; active compounds read low; in the data active = activity change below about -50%; inconclusive = mostly about -30% to -49%
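Secreted IL-1B measured by AlphaLISA bead assay after 16 h compound exposure of THP-1 cells; compounds (final up to 57.5 uM) added 1 h before LPS (250 ng/mL) and ATP (1.25 mM) stimulation; lower signal means less secretion.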
TDP1 cell noCPT: qHTS for Inhibitors of human tyrosyl-DNA phosphodiesterase 1 (TDP1): qHTS in cells in absence of CPT | AID 686978, 2013 | Potency, µM (top dose mostly 46.2 µM), for the others: at the top dose activity change, negative = growth inhibition, hits mostly inhibitors | actives 15% (n = 420,000) | DT40 Tdp1-/- hTDP1 cells, no CPT, ATP luminescence, 48 h; also: potency is read from the fitted curve at half-maximal effect; nearly all actives have a fitted effect of over 55% in size
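Growth of hTDP1-complemented DT40 Tdp1-knockout cells is measured by ATP luminescence after at least 48 hr compound exposure at 37 °C, with DMSO substituting for the 20 nM CPT used in the parallel screen.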
Numbers without * were called inactive; ? = inconclusive; . = no result shown; [ ] = remark or other dose. This is a sample that favours compounds with a hit; in the whole collection about 19% have one here. Unless noted, calls follow the shape of the dose curve; as a rule, active = well fitted curve in the direction sought with a large enough effect; inconclusive = small, poorly fitted or top-dose-only effect, or another doubt; inactive = no such curve, though single readings can be large; an effect the other way counts as inactive or inconclusive. Unless noted, % is scaled to controls: 0 for no effect and ±100 for the full control effect.

SMILES | TDP1 cell CPT | HT1080 IDH1KD tx | HT1080-NT tox | IL1B secr inh | TDP1 cell noCPT
CSc1nnc2c3ccccc3c3ccccc3c2n1 | 15µM* | -3% | -2% | 30 | 18µM*
Cc1ccc(SC[C@H](c2ccccc2)N2CCN(CC(C)C)CCC2=O)cc1 | 16µM* | 8% | 1% | -6 | 12µM*
NS(=O)(=O)c1ccc(CNC(=O)Cc2ccccc2F)cc1 | -18% | 15% | 17% | 19 | -31%
O=C1c2cc(Cl)ccc2-c2c(O)cc(Cl)cc21 | ? | 23µM* | 9.2µM* | -74* | 15µM*
Cc1ccc(C(=O)NCC(=O)O)o1 | 6% | 10% | 5% | -2 | 1%
CC12CCC(C(=O)N(CC3CO3)C1=O)C2(C)C (stereo unspecified) | -6% | 21% | 4% | 17 | -1%
CCOc1ccc(Nc2nc(C)c(NC(=O)c3cccc(OC)c3)c(Nc3ccc(OCC)cc3)n2)cc1 | 1.5µM* | . | . | . | 2.3µM*
COc1ccc(NC(=O)Cn2cc(C(C)=O)c3ccccc32)cc1 | 5.2µM* | -9% | ? | 48 | ?
O=C(O)c1ccc(CNc2ncnc3nc[nH]c23)cc1 | 8% | 25% | 21% | . | -2%
Cc1cc(NC(=O)C2(C)CCN2C(C)C)c2ccccc2n1 (stereo unspecified) | ? | 0% | 0% | 90 | 21µM*
Cc1ccc(C)c(S(=O)(=O)N2CCCN(C)CC2)c1 | -16% | -4% | 8% | 1 | -7%
CSCC[C@H](NC(=O)N1CCn2c1nc1ccccc12)C(=O)N1CCCCC1 | -19% | 5% | 7% | -1 | -2%
C=C1C[C@@]23CC4C5[C@@]6(C)C[C@H](O)C[C@@]57C2[C@H](O)[C@@H]1[C@H](O)[C@H]3[C@H]7N4C6 | -14%[9.04 µM] | . | . | . | -9%[9.04 µM]
Cn1c(CNC(=O)CNC(=O)c2ccc(F)cc2)cc(=O)n(C)c1=O | 8% | 10% | -1% | -11 | -8%
CCC(C)Sc1oc(-c2ccco2)nc1S(=O)(=O)c1ccc(Cl)cc1 (stereo unspecified) | 18µM* | . | . | . | ?
COc1cc(OC)cc(-c2nnc(Nc3nc4c(F)cccc4s3)o2)c1 | 21µM* | 3% | 5% | 33 | ?
COc1ccc(NS(=O)(=O)c2cc(S(C)(=O)=O)ccc2C)cc1 | 0% | 21% | 3% | -9 | -19%
Cc1nonc1NC(=O)CSc1nnc(N)s1 | -19% | 16% | 18% | 21 | -10%
CCOCCCNS(=O)(=O)c1ccc(NC(=O)N2c3ccccc3Sc3ccccc32)cc1 | 23µM* | ? | ? | ? | ?
O=c1c2cc(Br)ccc2nc(-c2ccc(Cl)cc2)n1O | ? | -13% | -3% | 7 | ?
Cc1cc(C(=O)N2CCN(c3cccc(C)c3C)CC2)c2c(C)nn(-c3ccccc3)c2n1 | ? | . | . | . | 7.3µM*
COc1ccc(-c2csc(NC(=O)CS(=O)(=O)c3ccccc3)n2)cc1OC | ? | 6% | 0% | ? | 16µM*
O=C(Cc1csc(NC(=O)Nc2ccc(Cl)cc2)n1)NC1CCCC1 | ? | -8% | ? | -53* | ?
O=C(N[C@@H](Cc1ccccc1)C(=O)OCc1ccccc1)c1ccco1 | -1% | 0% | 9% | -3 | ?
COc1ccc(N=C2C(=O)N3c4c(cccc42)C(C)=CC3(C)C)cc1 | 5.2µM* | -29% | -22% | 46 | 2.6µM*
SMILES | TDP1 cell CPT | HT1080 IDH1KD tx | HT1080-NT tox | IL1B secr inh | TDP1 cell noCPT
CCCCCCCCN1C(=O)[C@H](CC(=O)NCc2ccc(OC)c(OC)c2)C[C@@]2(C(=O)OCC)CCC=C12 | ? | ? | ? | -77* | 21µM*
Cc1cc2nc(-c3cccc(Cl)c3)c(CC3CCCCC3)n2c(C)c1Br | -27% | -15% | 3% | 36 | ?
CN(C)c1c(Cl)cc(/C=C/c2ccnc3ccccc23)cc1Br | 4.5µM* | . | . | . | 3.5µM*
COc1ccc2[nH]cc(CCNc3cc(-c4ccccc4C)ncn3)c2c1 | 9.2µM* | . | . | . | 16µM*
CN1CCN(c2nnc(-c3cccs3)c3ccccc23)CC1 | 9% | -5% | 0% | -54* | -12%
O=C(C[n+]1cc(Br)cc(Br)c1)c1ccc2ccccc2c1 | -24% | . | . | . | ?
COc1ccc(Cl)cc1NC(=O)c1cc(S(=O)(=O)N2CCc3ccccc32)cn1C | 1% | . | . | . | -10%
Cc1ccccc1OCC(=O)Nc1ccc2nc(SCCOc3ccccc3)sc2c1 | -17% | . | . | . | -7%
CC(C)Cc1nc2oc3c(Cl)ncnc3c2c2c1CCCC2 | ? | 22% | 8% | -9 | ?
CCc1ccc2c(c1)/C(=C/C(=O)c1cccs1)C(=O)N2 | 3.3µM* | ? | ? | -106* | 5.2µM*
CCCN1CNc2c(c(=O)[nH]c(=S)n2CCCc2ccccc2)C1 | ? | -29% | -23% | . | 13µM*
CCOc1ccccc1/C=N/n1c(C2CCCCC2)n[nH]c1=S | -21% | 4% | 3% | 10 | -1%
O=C(C(=O)N1CCN(c2cccc(Cl)c2)CC1)N1CCCCC1 | 17% | -16% | 19% | -5 | -21%
CCCc1nc([N+](=O)[O-])c(S(=O)(=O)c2ccccc2)n1CC(C)C | 16µM* | ? | -10% | -100* | 3.3µM*
N#Cc1ccc(OCC(=O)NNC(=S)NC2CCCCC2)cc1 | ? | -5% | 0% | 25 | -29%
COC(=O)Cc1cc(=O)[nH]c(/N=C(\N)Nc2ccc(C(C)C)cc2)n1 | ? | -13% | 1% | 53 | ?
COc1ccccc1NC(=O)N(Cc1cccs1)Cc1cc2cc3c(cc2[nH]c1=O)OCO3 | ? | ? | ? | 8 | 16µM*
C/C(N)=C(/C#N)C(=O)CSc1nc2ccccc2c(=O)n1Cc1ccc(F)cc1 | ? | -18% | 2% | -11 | ?
N#Cc1ccccc1NC(=O)C(=O)NCC(c1cccnc1)N1CCN(c2ccccc2)CC1 (stereo unspecified) | ? | . | . | . | -18%
O=C(OCCOc1ccccc1)c1cc(S(=O)(=O)N2CCOCC2)c(Cl)cc1Cl | -23% | 0% | -1% | -9 | ?
C=CCc1ccccc1OCC(O)CN(C(C)C)C(C)C (stereo unspecified) | -24% | -1% | -6% | -17 | 23µM*
O=C(Nc1cccc(O)c1)c1cc2nc(-c3ccc(Br)cc3)cc(C(F)(F)F)n2n1 | -10% | . | . | . | -13%
